Laboratory results from PubChem BioAssay AID1259422 (The Scripps Research Institute Molecular Screening Center, 2018).
In all, about 640,000 compounds went through this assay and about 9,300 (1.5%) were called active. The sample as a whole holds a higher share of actives than the screen did. Unmarked numbers belong to inactive results. Cut-off read from the data, not from the text of the source: active = inhibition above about 32%; inactive = the rest.

experiment: TEAD-YAP interaction inhibition, primary screen, TEAD-YAP interaction inhibitor project, luminescence, HEK-TIYL cells (AID 1259422); conditions: TEAD-Gal4/YAP UAS-luciferase luminescence, at 9.12 µM, active compounds read high;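 note: 0% = median of test compound wells and 100% = reference inhibitor wells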

Row | SMILES | inhibition
1 | NS(=O)(=O)c1cccc(N=C2C(=O)Nc3ccc([N+](=O)[O-])cc32)c1 | -2.91%
2 | COc1cccc2c1OC1(CCN(C(=O)Cc3ccc(F)cc3F)CC1)OC2 | -1.73%
3 | COc1cc(/C=C2/SC(=Nc3ccccc3Cl)NC2=O)cc(OC)c1OC | -2.07%
4 | Cn1c(-c2ccco2)nc2cc3ccccc3cc21 | 90.5% (active)
5 | CC1=C(C(=O)Nc2nc3ccccc3s2)C(c2ccsc2)C2=C(CCCC2=O)N1 (stereo not given) | 12.1%
6 | Clc1ccccc1-c1noc(-c2ccc(-c3ccccc3)cc2)n1 | 6.4%
7 | CC(=O)N(C1=C(N2CCOCC2)C(=O)c2ccccc2C1=O)C1CCCCC1 | 13.4%
8 | CC(=O)O[C@@H]1C[C@H](c2ccc(F)cc2)N(C)C1=O | 3.54%
9 | COc1ccc(C(=O)C[n+]2ccc(N)c(C)c2C)cc1 | 33% (active)
10 | Cc1ccc(N(CC(=O)O)C2SC(=O)N(c3ccccc3)C2=O)cc1 (stereo not given) | -28.6%
11 | O=C(CSc1nc2[nH]ncc2c(=O)n1-c1ccccc1)Nc1ccc(Br)cc1F | 8.04%
12 | COC(CNc1cc(-c2ccc(F)cc2)nc(-c2ccccn2)n1)OC | 42.7% (active)
13 | CN(C)c1ccc(NC(=O)CSc2nc3cc4c(cc3cc2C#N)OCCO4)cc1 | 66.1% (active)
14 | CCN(CC)C(=O)CSc1nc2c(C)c(C)ccc2cc1C#N | 8.08%
15 | c1coc(-c2ccc3cnc(Nc4ccc(-n5cnc(N6CCOCC6)n5)cc4)nc3c2)n1 | -7.9%
16 | COc1ccc(CCNC(=O)CCn2c(SCc3cccc(Cl)c3)nc3ccccc3c2=O)cc1OC | -6.64%
17 | O=C(NCCc1ccccc1)C(=O)Nc1ccccc1F | -44.1%
18 | Fc1ccc(Nc2nc(NCC3CCCO3)c3ccccc3n2)cc1 (stereo not given) | 42.1% (active)
19 | CC1CCCC/C1=N/NC(=O)CNc1ccc(Cl)cc1Br (stereo not given) | 3.05%
20 | COc1ccc(C(c2sc3ncnn3c2O)N2CC(C)OC(C)C2)cc1 (stereo not given) | 10.7%
21 | Cc1ccc(C)c(N(Cc2ccccc2C)S(C)(=O)=O)c1 | -3.99%
22 | CCOc1ccc(-c2cc(C(=O)N/N=C/c3c[nH]c4ccccc34)[nH]n2)cc1 | 55.9% (active)
23 | O=C(CN(c1ccc(Cl)cc1Cl)S(=O)(=O)c1ccccc1)Nc1ccc(Cl)c(Cl)c1 | -0.39%
24 | CCN(Cc1ccccc1)S(=O)(=O)c1cc(C(=O)Nc2cccc(C)c2)ccc1F | 51.1% (active)
25 | Cc1nnc(SCC(=O)c2ccc3c(c2)OCCO3)o1 | -48.4%
